Only some compounds are listed: those with a hit (about 1.8% of all), similar ones and a draw of the others.
PrPC surface inh: reduces human prion protein on the cell surface; P04156; cell surface PrPC, TR-FRET read-out; inhibition, % at 13.8 µM; 0.43% of 370,000 active; in the data active = inhibition above about 24%; also: 0% = median of the test wells and 100% = reference compound wells
MazEF act: activators of E. coli MazEF toxin-antitoxin RNase; P0AE70; FAM/BHQ RNA-DNA oligo cleavage fluorescence, 5 h; activation, % at 20 µM; 0.32% of 350,000 active; AID 504720; in the data active = activation above about 50%
Target sequence (P0AE70 whole entry, looked up): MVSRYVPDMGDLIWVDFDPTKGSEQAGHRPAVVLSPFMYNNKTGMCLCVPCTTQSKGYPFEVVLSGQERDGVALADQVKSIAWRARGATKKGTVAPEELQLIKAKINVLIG
BH1578 lux ind: induces V. cholerae light production without autoinducers | AID 588436 | 0.16% of 350,000 active | activation, % at 18.7 µM | V. cholerae BH1578 lux reporter, luminescence, 6 h; in the data active = activation mostly above about 9.7%, no sharp cut-off
Y pestis TopoI: blocks Yersinia pestis topoisomerase I activity | activity, % at 10 µM | 0.064% of 360,000 active | Y. pestis Topo-I cleavage product accumulation, plate reader | AID 504884; in the data active = activity above about 50%, passing the limit was not always enough
VHR inh abs: blocks human VHR1 dual specificity phosphatase. P51452. recombinant VHR phosphatase, pNPP absorbance. inhibition, % at 13.3 µM. 0.52% of 290,000 active. AID 1654; in the data active = inhibition above about 50%
Target sequence (P51452 whole entry, looked up): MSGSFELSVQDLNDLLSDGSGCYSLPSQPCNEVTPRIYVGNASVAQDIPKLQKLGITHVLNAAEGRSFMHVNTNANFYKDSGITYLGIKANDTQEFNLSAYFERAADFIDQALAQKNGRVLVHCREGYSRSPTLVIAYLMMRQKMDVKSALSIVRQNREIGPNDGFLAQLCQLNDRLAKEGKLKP
CCHF vOTU inh: CCHFV vOTU protease inhibition. Pep-AMC fluorescence. inhibition, % at 11.5 µM. 0.55% of 370,000 active; in the data active = inhibition above about 30%; also: 0% = vehicle wells with enzyme and 100% = no enzyme wells
PrPC TRFRET cf: cell surface PrPC inhibition, TR-FRET confirmation | shares compounds with PrPC surface inh | cell surface PrPC level | inhibition, % at 13.8 µM | 65% of 1,500 active; in the data active = inhibition above about 25%
LD9 cytotox: counter-screen for PrPc inhibitors: cytotoxicity in LD9 cells. shares compounds with PrPC surface inh. luminescence viability. inhibition, % at 13.8 µM. 29% of 1,500 active; in the data active = inhibition above about 9.5%
* = called active by the depositor; i = inactive; . = no result shown.

SMILES	PrPC surface inh	MazEF act	BH1578 lux ind	Y pestis TopoI	VHR inh abs	CCHF vOTU inh	PrPC TRFRET cf	LD9 cytotox
O=C(OCCC12CC3CC(CC(C3)C1)C2)c1ccc(NCc2cc(O)ccc2O)cc1	28*	-27	i	-5	.	10	45*	72*
Cn1c2ccccc2c2cc(/C=N/NC(=O)c3ccccc3F)ccc21	47*	-16	-3	-7	32	-2	14	0
Cc1cccc(C)c1NC(=O)c1sccc1SCc1cccc(C(F)(F)F)c1	.	-3	0	2	25	.	.	.
O=C(O)c1ccc(Cn2cnc3c(=O)[nH]cnc32)cc1	0	6	-8	8	.	2	.	.
C=COC(=O)CSc1nc(-c2cccs2)ccc1C#N	6	13	i	-4	6	-8	.	.
CCCCN1CC(=O)N2[C@H]3c4cc(Cl)ccc4OC[C@@H]3[C@H](c3ccccc3)[C@]2(C)C1=O	8	0	-1	20	.	3	.	.
CCOCCCNc1ncnc2c1[nH]c1ccccc12	13	6	i	3	-2	-2	.	.
Cc1ccc(S(=O)(=O)c2ncccc2[N+](=O)[O-])cc1	71*	9	-1	7	26	-2	55*	98*
CC(=O)Oc1cccc(N2C(=O)C3CC=CCC3C2=O)c1 (centres undefined)	-5	0	-2	1	15	6	.	.
O=C(NCc1ccc(F)c(F)c1)C1CCC(CNS(=O)(=O)c2cccc3cccnc23)CC1 (centres undefined)	-5	.	.	.	.	1	.	.
CSc1ccccc1-c1n[nH]c(=S)o1	66*	6	0	3	6	0	83*	-7
O=C(Nc1ccc(N2CCN(C(=O)c3ccco3)CC2)cc1)c1ccc2c(c1)OCO2	25*	6	0	11	48	-2	15	3
C[C@@H]1CCCCO[C@H](CN(C)C(=O)Cc2ccccc2)[C@H](C)CN([C@@H](C)CO)C(=O)c2cc(NC(=O)Nc3ccc(F)cc3)ccc2O1	6	-2	i	42	.	10	.	.
COc1ccccc1C(=O)COC(=O)c1c(-c2ccccc2)noc1C	1	-1	0	14	.	-2	.	.
c1ccc(-c2ccc(-c3ccncn3)cc2)cc1	7	10	-1	-13	.	-21	.	.
O=C1N(CC(=O)N2CCc3ccccc32)CCN1Cc1ccc(Cl)cc1	46*	-15	1	-4	24	4	2	-1
CCOc1ccc(C2NC(=O)NC(c3ccccc3)=C2C(C)=O)cc1OC (centres undefined)	27*	15	0	-2	40	-3	21	1
O=C(CN1C(=O)NC(Cc2c[nH]c3ccccc23)C1=O)NCC(F)(F)F (centres undefined)	-1	1	i	0	.	4	.	.
CC(C)c1ccc(OCCCCN2CCCCC2)cc1	3	0	i	-1	10	3	.	.
COc1cc(C(=O)NNC(=O)c2cc(-c3ccccc3)n[nH]2)cc(OC)c1C	26*	-14	i	1	.	16	9	-4
NC(=S)c1cn(C2OC(CO)C(O)C2O)c2ncnc(N)c12 (centres undefined)	28*	-9	-6	0	36	-2	37*	37*

High-throughput results from PubChem.
